Screens: PubChem, National Center for Advancing Translational Sciences (NCATS)
TDP1 inh: inhibitors of human tyrosyl-DNA phosphodiesterase TDP1; recombinant TDP1, AlphaScreen DNA substrate cleavage; Potency, µM (highest dose often 130 µM), inactives show top-dose activity change, negative = inhibition, usual class: inhibitors; hit rate 0.28% among 350,000; AID 485290; also: potency is read from the fitted curve at half-maximal effect; nearly all actives have a fitted effect of over 40% in size
Target sequence (Q9NUW8 whole entry, looked up): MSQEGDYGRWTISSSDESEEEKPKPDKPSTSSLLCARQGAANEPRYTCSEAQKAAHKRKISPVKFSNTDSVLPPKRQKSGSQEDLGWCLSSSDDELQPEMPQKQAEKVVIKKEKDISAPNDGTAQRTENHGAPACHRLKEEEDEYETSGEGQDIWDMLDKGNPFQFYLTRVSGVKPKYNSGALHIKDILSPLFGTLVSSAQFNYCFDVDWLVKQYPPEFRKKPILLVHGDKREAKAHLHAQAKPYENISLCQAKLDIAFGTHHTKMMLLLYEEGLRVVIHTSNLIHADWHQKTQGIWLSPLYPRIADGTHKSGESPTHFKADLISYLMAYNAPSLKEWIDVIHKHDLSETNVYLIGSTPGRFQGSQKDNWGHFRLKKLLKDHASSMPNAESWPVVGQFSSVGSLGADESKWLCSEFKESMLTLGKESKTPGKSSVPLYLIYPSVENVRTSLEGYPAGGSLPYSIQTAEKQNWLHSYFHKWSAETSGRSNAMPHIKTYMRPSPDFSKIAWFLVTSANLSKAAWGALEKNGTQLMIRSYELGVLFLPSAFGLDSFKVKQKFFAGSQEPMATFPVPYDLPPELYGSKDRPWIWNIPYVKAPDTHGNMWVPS
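Enzyme-compound mixtures sat 15 min at room temperature, followed by a 5 min reaction with 15 nM final substrate and 10 min with AlphaScreen beads. Recombinant human Tdp1 was used at 1 nM final.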
TDP1 cell noCPT: qHTS for Inhibitors of human tyrosyl-DNA phosphodiesterase 1 (TDP1): qHTS in cells in absence of CPT | DT40 Tdp1-/- hTDP1 cells, no CPT, ATP luminescence, 48 h | AID 686978, 2013 | Potency, µM (titrated, usually from 46.2 µM), for inactives: at the highest dose activity change, negative = growth inhibition, most hits filed as inhibitors | hit rate 15% among 420,000; also: potency is read from the fitted curve at half-maximal effect; nearly all actives have a fitted effect of over 55% in size
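DT40 Tdp1-/-;hTDP1 cells, no CPT (DMSO vehicle only), 400 cells/well; compounds pin-transferred; ≥48 hr, 37 °C; CellTiter-Glo 30 min RT dark, luminescence read.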
DT40 TDP1 CPT: growth inhibition of DT40 Tdp1-/-;hTDP1 cells with camptothecin (screen for TDP1 inhibitors); AID 686979; hit rate 12% among 420,000; chicken DT40 Tdp1-/-;hTDP1 cells + 20 nM CPT, ATP luminescence, 48 h; Potency, µM (top dose mostly 46.2 µM), inactives show at the top dose activity change, negative = growth inhibition, actives largely listed as inhibitors; also: potency is read from the fitted curve at half-maximal effect; nearly all actives have a fitted effect of over 55% in size
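Chicken DT40 Tdp1-/- cells stably complemented with human TDP1 were seeded at 400 cells/well in medium containing 20 nM camptothecin, exposed to pin-transferred compounds, and grown at 37 °C for at least 48 hr. Viability was read as ATP luminescence.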
Six1-Eya2 blk: Six1/Eya2 interaction inhibition; AlphaScreen GST-Six1/His-Eya2 binding, biochemical; active compounds read low; activity change, % (test concentration not listed); hit rate 0.56% among 360,000; in the data active = activity change below about -65%; inconclusive = mostly about -30% to -63%
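GST-Six1 + His-Eya2 (5X stock: 250/500 nM); Tris pH 8.0, 300 mM NaCl, 0.05% BSA, 0.02% Tween 20; GSH donor/Ni acceptor beads; 1 h 37 °C dark; AlphaScreen readout.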
IL-1B inflam inh: inhibitors of inflammasome signaling (IL-1 beta secretion) | THP-1 LPS/ATP IL-1B secretion, AlphaLISA, 16 h; active compounds read low | activity change, % at 57.5 µM | hit rate 4.7% among 360,000 | AID 743279; in the data active = activity change below about -50%; inconclusive = mostly about -30% to -49%
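THP-1 cells pretreated 1 hr with compounds (up to 57.5 uM final), then stimulated with LPS (250 ng/mL final) plus ATP (1.25 mM final); secreted IL-1B measured by AlphaLISA after 16 hr, decreased signal indicating inhibition.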
CtBP-E1A inh: CtBP/E1A binding inhibition; AlphaScreen GST-E1A/His-CtBP binding, 1536-well; active compounds read low; hit rate 0.49% among 340,000; activity change, % (no concentration beside the values); in the data active = activity change below about -65%; inconclusive = mostly about -30% to -63%
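Protein mix (5X: 125 nM each GST-E1A, His-CtBP) was incubated with pinned compound 2 h at 37 deg C in dark, in 50 mM Tris pH 8.0 buffer with 300 mM NaCl. Glutathione donor and nickel acceptor beads followed; AlphaScreen signal read after 1 h.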
The depositor's hits bear a star; ? = inconclusive; . = no result shown; [ ] = another dose, or the depositor's remark. Most compounds without a hit are left out; they make up all but 18% or so of the library. Unless noted, calls follow the shape of the dose curve; as a rule, active = well fitted curve in the direction sought with a large enough effect; inconclusive = small, poorly fitted or top-dose-only effect, or another doubt; inactive = no such curve, though single readings can be large; an effect the other way counts as inactive or inconclusive. % is scaled to controls: 0 for no effect and ±100 for the full control effect.

SMILES	TDP1 inh	TDP1 cell noCPT	DT40 TDP1 CPT	Six1-Eya2 blk	IL-1B inflam inh	CtBP-E1A inh
CC(C)N(C(=O)[C@H]1C[C@H](CC(=O)NCCCN(C)C)C(=O)N2CCc3c([nH]c4cc(CCC(=O)N(C)C)ccc34)[C@]12C)C(C)C	0.3%[56.1 µM]	15.8%	11.4%	0.4	14.8	-3.7
COc1cc(NS(=O)(=O)c2ccc(NC(=O)c3ccc(F)cc3)cc2)ncn1	5.1%	3.5%	-11.1%	-2.5	0.0	10.7
Cc1ccc(-n2c(=O)c3c4c(sc3n(Cc3ccccc3F)c2=O)CCC4)cc1C	5.9%	-3.2%	-17.7%	.	.	.
O=C1Nc2ccccc2C(=O)N2c3ccccc3NC(=O)C12 (centres undefined)	.	1.4%	-0.9%	4.5	40.6	-4.8
CN(CC(=O)N1CCC(C(N)=O)CC1)S(=O)(=O)c1ccc2ccccc2c1	.	-16.7%	49.7%	-1.1	-7.4	-15.3
Cc1c(-c2ccccc2)c(P(=O)(N2CCOCC2)N2CCOCC2)c2ccccn12	2.0%	?	25.9µM*	-1.2	3.5	-11.2
Cc1ccc(CNC(=O)c2ccc(CS(=O)(=O)c3ccccc3C)o2)cc1	1.6%	?	?	-0.8	5.2	4.1
Cc1ccc(-n2c(=O)[nH]cc(C(=O)N3CCc4ccccc43)c2=O)cc1C	3.3%	-23.0%	18.0%	3.3	10.3	2.9
CC(C(=O)NC1C=CS(=O)(=O)C1)N1C(=O)/C(=C/c2cccc(Cl)c2)SC1=S (centres undefined)	8.8%	-15.9%	16.4µM*	-5.6	-67.8*	-7.8
CCN(CC)CCNC(=O)c1ccc(-c2nc(CS(=O)(=O)c3ccc(C)cc3)c(C)o2)cc1	5.6%	-18.7%	-10.3%	.	.	.
Cc1ccc(/C=C/c2onc(C)c2S(=O)(=O)N2CCC(C(=O)N3CCOc4ccc(C)cc43)CC2)cc1	3.0%	?	?	.	.	.
FC(F)(F)c1ccc(CN2C[C@@H]3C(c4ccc(Cl)nc4)C4(c5cccnc5)CC3(C4)[C@H]2c2ccccc2)cc1 (some centres undefined)	11.7%	16.4µM*	?	-17.7	-12.2	-8.1
O=C1Nc2ccc(Br)cc2C1=Nc1cccnc1	.	8.2µM*	11.6µM*	1.2	32.9	-0.9
CN(CC(=O)Nc1cccc(S(=O)(=O)N2CCCC2)c1)CC(=O)Nc1ccc(Cl)c(C(F)(F)F)c1	1.0%	16.4µM*	?	0.7	-65.9*	-1.2
CC(C)(C)c1ccc(C(=O)Nc2nnc(C3=COCCO3)o2)cc1	2.1%	16.4µM*	13µM*	-18.3	-1.4	-22.1
C[C@H](NC(=O)c1nc[nH]c1C(=O)N1CCc2ccccc2C1)c1ccccc1	1.2%	?	?	-2.5	1.0	0.0
COc1ccc(OC)c2c(=S)c3ccccc3[nH]c12	.	?	23.7µM*	.	.	.
Cn1c(/C(C#N)=C(\O)c2ccc([N+](=O)[O-])cc2)nc2ccccc21	-2.7%	18.4µM*	?	-6.6	5.3	.
O=c1c2ccccc2nnn1CSc1nc2ccccc2c(=O)n1CCCO	5.0%	-16.0%	-24.6%	-5.0	-12.7	-5.3
COc1ccc(NC(=O)C2Cc3c(-c4cccc(C(N)=O)c4)ccnc3O2)cc1OC (centres undefined)	.	7.31µM*	11.6µM*	-11.9	16.1	-11.1
CC1CCN(S(=O)(=O)N2CCC(C(=O)N3CCC(N(C)CC4CCCO4)CC3)CC2)CC1 (centres undefined)	1.2%	-5.4%	0.8%	1.9	-10.0	1.4
FC(F)(F)c1cc(NC2CCCCC2)ccn1	.	29.1µM*	-15.8%	2.2	16.5	.
COc1ccccc1N1CCN(C(=O)C2CCCN(S(=O)(=O)c3ccc(C)cc3)C2)CC1 (centres undefined)	1.5%	10.3µM*	16.4µM*	-3.9	-26.2	-1.3
CCOC(=O)N1CCN(c2nc(=S)n(-c3ccccc3)c(C)c2C(C)=O)CC1	3.1%	?	2.2%	-2.7	7.5	-3.0
CCOC(=O)C1CCCN(C(=O)COc2ccc(S(=O)(=O)N3CCOCC3)cc2)C1 (centres undefined)	-0.5%	1.3%	-8.2%	1.9	-74.7*	0.8
